The values below come from PMC5540273 (PLoS ONE, 2017).

Each structure is given as a SMILES string.
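Also: KINOMEscan kinase panel screen.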

The experiment deals with BRSK1. To be noted: concentration: 1 μM, replicates: in singlicate; n = 1.
On to `CN(c1ccc2c(c1)nc(NCc1ccccc1)n2C)c1ccnc(Nc2ccc(CS(C)(=O)=O)cc2)n1.Cl` [GW811603], for which the “%Inh” value is reported as 0%.
Next, `COc1cccc(C2=C(Nc3cccc(O)c3)C(=O)NC2=O)c1` [SB-390771]: 7%; `O=C(Nc1c(F)cccc1F)c1cc(C(=O)c2ccccc2F)c[nH]1` [GSK1326180]: 0%; `CC(C)c1nc(-c2ccc(F)c(NS(=O)(=O)c3c(F)cccc3F)c2)c(-c2ccnc(Nc3ccc(N4CCOCC4)nc3)n2)s1` [GSK1804250]: 14%.
`Cl.O=C(Nc1ccc(Oc2ccc3[nH]c(NC(=O)c4ccco4)nc3c2)cc1)Nc1cc(C(F)(F)F)ccc1F` [GW683134]: the “%Inh” value was 0%.
Next, `c1ccc(Oc2ccc(Nc3ccnc4cc(-c5ccc(CN6CCCCC6)o5)ccc34)cc2)nc1` [GW567143]: 6%; `N#CC1(c2cccc(C(=O)Nc3cccc(Oc4ccc5nc(NC(=O)C6CC6)sc5n4)c3)c2)CC1`: 13%; `CNc1nccc(-c2ccc3c(N)n[nH]c3c2)n1` [GSK2206003]: 22%.
Next, `COc1cccc(NC(=O)NCCNc2ccnc(Nc3ccc(F)cc3)n2)c1` [GSK1379879]: 0%; `Cc1cccc(Nc2nc(N[C@H]3CCCC[C@H]3N)ncc2C(N)=O)c1.Cl` [GSK986310]: 16%.
The value for `COC(=O)Nc1nc2cc(Oc3ccc(NC(=O)Nc4cccc(SC)c4)cc3)ccc2[nH]1.Cl` [GW697999] was 3%.
For the compound `CN(c1ccc(NC(=O)N2CCN(CCCN3CCOCC3)CC2)cc1)c1ccnc(Nc2ccc(CS(C)(=O)=O)cc2)n1.Cl` [GW830899], the “%Inh” value turned out to be 83%.
